# Experimental data taken from the supplement of paper PMC12669032.
# Values without a mark were called inactive.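 The calls were made as follows: active = AUC reduced over 20% with Padj below 0.05 in at least 2 of 3 replicates; inactive = otherwise.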
# What was measured:
# Assay in all cases: growth AUC relative to DMSO control (median of replicates) (fraction); higher = more growth (less inhibition), active = hit call of the paper
# Details in all cases: 20 µM; 24 h
# Akkermansia muciniphila = system: Akkermansia muciniphila
# Outline: (§1)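 For each compound at 20 µM (1% DMSO), gut bacterial monocultures seeded at OD600 0.05 grew anaerobically in mGAM at 37 °C in round-bottom 96-well plates. Hourly OD600 readings over 24 h gave growth curves whose minimum OD was set to 0. Area under these curves was normalised to the plate median of solvent-only wells, or to row and column medians on the industrial chemical plate. Values are medians of three biological replicates grown on separate days.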
# Bacteroides caccae = system: Bacteroides caccae
# Outline: as §1
# Bacteroides clarus = system: Bacteroides clarus
# Outline: as §1
# Bacteroides dorei = system: Bacteroides dorei
# Outline: as §1
# Bacteroides stercoris = system: Bacteroides stercoris
# Outline: as §1
# [1] = system: Bacteroides thetaiotaomicron
# Outline: as §1
# Bacteroides uniformis = system: Bacteroides uniformis
# Outline: as §1
# [2] = system: Bifidobacterium longum subsp. longum
# Outline: as §1
# Clostridium difficile = system: Clostridium difficile
# Outline: as §1
# Collinsella aerofaciens = system: Collinsella aerofaciens
# Outline: as §1
# Coprococcus comes = system: Coprococcus comes
# Outline: as §1
# Escherichia coli ED1a = system: Escherichia coli ED1a
# Outline: as §1
# Escherichia coli IAI1 = system: Escherichia coli IAI1
# Outline: as §1
# Eubacterium rectale = system: Eubacterium rectale
# Outline: as §1
# [3] = system: Fusobacterium nucleatum subsp. animalis
# Outline: as §1
# Lactobacillus gasseri = system: Lactobacillus gasseri
# Outline: as §1
# Lactobacillus paracasei = system: Lactobacillus paracasei
# Outline: as §1
# Odoribacter splanchnicus = system: Odoribacter splanchnicus
# Outline: as §1
# [4] = system: Parabacteroides distasonis
# Outline: as §1
# Parabacteroides merdae = system: Parabacteroides merdae
# Outline: as §1
SMILES,growth AUC (Akkermansia muciniphila),growth AUC (Bacteroides caccae),growth AUC (Bacteroides clarus),growth AUC (Bacteroides dorei),growth AUC (Bacteroides stercoris),growth AUC [1],growth AUC (Bacteroides uniformis),growth AUC [2],growth AUC (Clostridium difficile),growth AUC (Collinsella aerofaciens),growth AUC (Coprococcus comes),growth AUC (Escherichia coli ED1a),growth AUC (Escherichia coli IAI1),growth AUC (Eubacterium rectale),growth AUC [3],growth AUC (Lactobacillus gasseri),growth AUC (Lactobacillus paracasei),growth AUC (Odoribacter splanchnicus),growth AUC [4],growth AUC (Parabacteroides merdae)
Oc1ccc2nc(-c3cscn3)[nH]c2c1,0.877,1.07,0.955,0.997,0.98,0.985,0.982,1.01,0.988,1.01,0.994,0.988,0.974,1.01,0.975,0.869,0.997,1.01,1.02,0.958
CC1=C(c2ccccc2)C(=O)N(C(C)(C)c2cc(Cl)cc(Cl)c2)CO1,1.11,0.962,0.925,0.981,0.895,0.93,0.917,0.956,1.02,0.965,0.972,1.01,0.987,0.982,0.935,1.01,1.04,0.972,0.732 (active),0.811
O.O.O=[N+]([O-])c1ccc([O-])cc1.[Na+],1.02,0.999,1,0.988,1.09,1.02,0.989,1.08,1.04,1.02,1.09,1.05,1.01,0.918,0.968,1.01,1.04,0.85,0.971,0.994
CCS(=O)(=O)c1nnc(N(C)C(=O)NC)s1,0.883,1.02,0.977,1.01,1.03,1.01,0.995,0.995,0.974,1.06,0.938,0.984,0.99,0.976,1.01,1.04,0.851,0.992,1.06,1.01
CCCCCCC(C)OC(=O)C(C)Oc1ccc(Cl)cc1C (stereo not given),0.913,0.996,0.973,0.983,0.983,1,1.02,0.848,1.01,0.968,0.994,0.985,0.999,0.96,0.956,1,0.909,1.03,1.01,0.989
Nc1ccc(S(=O)(=O)Nc2nccs2)cc1,0.9,1.03,0.992,0.943,0.985,0.978,1.02,0.998,0.98,0.978,1.02,0.994,0.968,0.97,0.993,0.97,1.02,0.987,1,1.03
CC(CNC(=S)[S-])NC(=S)[S-].[Zn+2] (mixture of isomers),1.05,0.937,1.02,1,1.12,1.01,1.03,0.975,1,0.999,1.04,0.997,0.983,1.15,1.08,0.956,1.14,0.945,1.01,1.02
CN(C)C(=O)SCCCCOc1ccccc1,0.993,0.957,0.967,0.99,0.915,0.973,0.992,0.984,0.983,0.993,0.968,0.98,0.962,1.12,0.958,1.01,0.975,0.981,0.938,0.961
COC(=O)C(Cl)Cc1ccc(Cl)cc1 (stereo not given),1.01,0.921,0.973,0.99,1.03,1.02,0.921,1.01,0.983,0.936,0.962,0.994,0.971,0.994,0.995,0.891,1.06,0.899,1,0.901
O=[N+]([O-])c1ccc2c(c1)Cc1ccccc1-2,0.896,0.995,1.01,0.991,0.981,0.985,1,1.06,0.992,1,0.98,0.984,0.989,1.07,0.897,1.03,0.998,0.982,1.1,0.992
CCNc1nc(NCC)nc(OC)n1,0.914,1.02,1.02,1,1.01,0.967,0.992,0.957,1,0.992,1.05,1.03,0.975,1,1.01,0.921,0.977,1.01,1.04,1
C[S+](C)CCC(=O)O.[Cl-],0.964,1.03,0.974,1.04,0.974,1,1.01,1.01,1.01,0.986,0.97,0.985,1.01,0.923,0.939,1.08,1.01,0.979,0.959,1.02
CC(C)c1cccc2c(=O)c3ccccc3sc12,1.1,0.922,1.03,0.913,1.21,0.963,0.995,1.06,0.895,0.95,0.979,1.03,1.04,1,1.19,0.968,1.05,1.05,0.952,0.885
COc1cc(OC)nc(NC(=O)NS(=O)(=O)N(C)S(C)(=O)=O)n1,0.951,1.03,1.05,1.01,1.06,0.982,0.98,0.945,0.907,1.04,1,1.02,1.01,1.04,1.01,1.06,1.04,1.06,1.01,0.983
CC(C)C(O)(c1ccc(OC(F)(F)F)cc1)c1cncnc1 (stereo not given),0.853,1,0.938,0.991,1.22,0.939,0.972,1.03,0.985,1.03,1.01,0.981,0.961,0.994,0.926,1.05,1.02,0.938,0.959,0.588 (active)
C/C=C/C=C/CCCCCCCO,0.879,1.03,0.982,1.02,1.07,0.969,1,1.01,0.984,1.02,0.995,1.01,0.983,1.03,1.08,0.96,0.984,1.03,0.967,0.982
